The text below walks through data of PubChem BioAssay.

Values joined by “and” are separate entries in the source; they are usually repeats but may differ in a detail not shown here. Equal values may be shown once. For some of these results: Results with a measured potency or affinity are listed apart. Some compounds were tested as several samples or in several runs, with calls that do not always agree. Active and inactive are the calls of the source. Unless noted, the rule behind the calls is not given here.

The term inhibition denotes the relative decrease from the control value, in per cent.

Experiment [1] in a line: antimalarial activity against Dd2 strain (AID 2302;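 active = growth inhibition above 50% at the single 2 µM test dose, taken to imply half-maximal potency below 2 µM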;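 note: 0% = DMSO untreated growth and 100% = chloroquine plus artemisinin killed control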). Conditions: P. falciparum Dd2 in RBCs, LDH growth readout, 72 h; at 2 µM; stronger effect = higher value.
The nature of experiment [2]: human hepatoma cell viability loss – ATP luminescence, cytotoxicity control for P. falciparum antimalarial project, primary screen (AID 2303;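 active = inhibition above 50%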;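 note: 0% = DMSO wells and 100% = digitonin-killed cells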). The settings on record: HepG2 viability, 24-48 h, at 10 µM, stronger effect = higher value.
Experiment [3] addresses L-lactate dehydrogenase (Plasmodium falciparum (isolate CDC / Honduras)) (UniProt Q27743). The experiment in a line: PfLDH activity inhibition – cell lysate, 3D7 strain, counter-screen for P. falciparum growth inhibition project (AID 2304).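 Note: 0% = vehicle and 100% = reference inhibitor.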 Conditions: P. falciparum 3D7 crude extract, LDH APAD/NBT absorbance; at 2 µM; stronger effect = higher value. Background: A counterscreen serves to expose hits that act by an unwanted route or on another target.

Experiment [4] is described as follows: inhibition of 3D7 malaria parasite growth – strain 3D7 (AID 2306).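 Note: 0% = DMSO wells and 100% = chloroquine plus artemisinin control wells.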 Conditions: P. falciparum 3D7 erythrocytic growth, LDH absorbance, 72 h; at 2 µM; stronger effect = higher value.
In experiment [5] the target is Calcium-dependent protein kinase 1 (Plasmodium falciparum (isolate 3D7)) (UniProt P62344). The experiment is described as follows: PfCDPK1 kinase inhibitors, biochemical, TCAMS library (AID 1159585; cut-off not given, nearly all actives have IC50 up to about 0.98 µM;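 note: inhibitors leave more ATP so luminescence rises with inhibition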). The settings on record: recombinant PfCDPK1, Kinase-Glo ATP depletion luminescence.
The target in experiment [6] is Plasmodium falciparum protein kinase 6 (PK6, PF3D7_1337100) (UniProt Q8IDW1). The experiment in a line: PfPK6 kinase inhibitors, biochemical, TCAMS library (AID 1159586). Conditions: recombinant PfPK6, Kinase-Glo ATP depletion luminescence.
Experiment [7] concerns the target Protein kinase 7 (PK7), Plasmodium falciparum 3D7 (PF3D7_0213400) (UniProt Q7YTF7). The experiment in a line: inhibition of Plasmodium PK7 catalytic activity – biochemical, TCAMS antimalarial set, Kinase-Glo luminescence (AID 1159587). Conditions: recombinant PfPK7, Kinase-Glo ATP depletion luminescence.
Experiment [8] addresses Calcium-dependent protein kinase 4 (Plasmodium falciparum (isolate 3D7)) (UniProt Q8IBS5). The experiment in a line: PfCDPK4 kinase inhibitors, biochemical, TCAMS library (AID 1159588; cut-off not given, nearly all actives have IC50 up to about 0.91 µM). The settings on record: recombinant PfCDPK4, Kinase-Glo ATP depletion luminescence. (In general: Kinase-Glo reads ATP consumption through a luciferase reaction.)

Sequence of Calcium-dependent protein kinase 1 (Plasmodium falciparum (isolate 3D7)) (P62344 whole entry, looked up): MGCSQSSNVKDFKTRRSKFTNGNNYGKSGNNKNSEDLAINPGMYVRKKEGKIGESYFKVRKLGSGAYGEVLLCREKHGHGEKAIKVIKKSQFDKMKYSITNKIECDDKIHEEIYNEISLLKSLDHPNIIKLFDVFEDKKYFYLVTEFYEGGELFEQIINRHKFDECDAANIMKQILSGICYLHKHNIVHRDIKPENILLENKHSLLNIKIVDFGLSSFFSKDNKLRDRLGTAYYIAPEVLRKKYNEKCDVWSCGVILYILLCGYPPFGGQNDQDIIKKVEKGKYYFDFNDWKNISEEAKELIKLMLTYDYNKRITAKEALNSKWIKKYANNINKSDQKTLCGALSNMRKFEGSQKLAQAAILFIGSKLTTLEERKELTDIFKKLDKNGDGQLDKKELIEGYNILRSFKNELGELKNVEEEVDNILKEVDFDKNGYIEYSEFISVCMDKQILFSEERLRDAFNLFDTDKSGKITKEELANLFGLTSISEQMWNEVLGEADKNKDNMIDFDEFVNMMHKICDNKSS
Sequence of Calcium-dependent protein kinase 4 (Plasmodium falciparum (isolate 3D7)) (Q8IBS5 whole entry, looked up): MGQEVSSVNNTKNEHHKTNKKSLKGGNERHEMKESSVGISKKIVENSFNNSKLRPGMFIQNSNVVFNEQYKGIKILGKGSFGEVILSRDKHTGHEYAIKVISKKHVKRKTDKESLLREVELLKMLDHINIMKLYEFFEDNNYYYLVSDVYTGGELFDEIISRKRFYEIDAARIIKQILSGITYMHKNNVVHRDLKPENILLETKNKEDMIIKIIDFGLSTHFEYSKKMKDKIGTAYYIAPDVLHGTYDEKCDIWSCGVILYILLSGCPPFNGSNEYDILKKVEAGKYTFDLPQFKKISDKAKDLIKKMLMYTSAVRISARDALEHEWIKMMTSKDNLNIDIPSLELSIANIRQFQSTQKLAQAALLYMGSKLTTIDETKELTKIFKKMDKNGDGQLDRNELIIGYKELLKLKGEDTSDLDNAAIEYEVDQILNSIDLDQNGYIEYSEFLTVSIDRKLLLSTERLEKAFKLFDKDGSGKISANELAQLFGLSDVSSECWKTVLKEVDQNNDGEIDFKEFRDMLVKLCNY
Sequence of L-lactate dehydrogenase (Plasmodium falciparum (isolate CDC / Honduras)) (Q27743 whole entry, looked up): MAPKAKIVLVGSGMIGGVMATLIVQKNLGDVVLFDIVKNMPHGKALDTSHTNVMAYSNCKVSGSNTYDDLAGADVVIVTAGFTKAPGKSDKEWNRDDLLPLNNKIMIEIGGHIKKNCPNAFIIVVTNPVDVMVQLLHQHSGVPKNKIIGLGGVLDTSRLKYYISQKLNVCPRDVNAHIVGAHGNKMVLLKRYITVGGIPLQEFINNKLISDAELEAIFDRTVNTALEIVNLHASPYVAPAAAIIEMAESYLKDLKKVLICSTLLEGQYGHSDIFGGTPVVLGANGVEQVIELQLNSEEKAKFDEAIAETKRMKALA
Sequence of Protein kinase 7 (PK7), Plasmodium falciparum 3D7 (PF3D7_0213400) (Q7YTF7 1-343): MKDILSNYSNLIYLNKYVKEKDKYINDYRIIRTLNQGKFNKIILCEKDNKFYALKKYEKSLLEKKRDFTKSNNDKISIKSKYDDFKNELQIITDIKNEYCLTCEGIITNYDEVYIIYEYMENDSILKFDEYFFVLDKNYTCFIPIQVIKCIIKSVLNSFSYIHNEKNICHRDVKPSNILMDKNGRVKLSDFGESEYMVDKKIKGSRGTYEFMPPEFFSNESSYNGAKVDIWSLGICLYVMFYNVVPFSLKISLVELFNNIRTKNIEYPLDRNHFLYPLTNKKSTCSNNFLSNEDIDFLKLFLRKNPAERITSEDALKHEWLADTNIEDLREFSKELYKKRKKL
Sequence of Plasmodium falciparum protein kinase 6 (PK6, PF3D7_1337100) (Q8IDW1 1-305): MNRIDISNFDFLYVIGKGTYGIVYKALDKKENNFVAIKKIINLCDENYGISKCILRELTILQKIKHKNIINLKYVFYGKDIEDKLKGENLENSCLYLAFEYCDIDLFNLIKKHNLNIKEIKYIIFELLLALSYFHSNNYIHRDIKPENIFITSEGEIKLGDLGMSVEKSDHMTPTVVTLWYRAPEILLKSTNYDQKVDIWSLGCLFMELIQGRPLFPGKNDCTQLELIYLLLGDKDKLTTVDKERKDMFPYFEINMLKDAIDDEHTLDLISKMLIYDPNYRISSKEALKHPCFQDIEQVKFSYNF

For `Cc1ccccc1C1=CCN(CCCN2c3ccccc3Sc3ccc(Cl)cc32)CC1`, the figures for the growth inhibition in experiment [1] and in experiment [4] were 30% (inactive) and 90% (active), respectively. In addition, the inhibition in experiment [2] is 14% (inactive); in experiment [3], 5% (inactive). For the same molecule, the result in experiment [5], in experiment [6], in experiment [7] and in experiment [8] was inactive.
As to `CCCCc1ccc2[nH]cc(C3=CCN(C)CC3)c2c1Br`, the growth inhibition in experiment [1] and in experiment [4] was 94% (active) each time. In addition, the values for the inhibition in experiment [2] and in experiment [3] were 37% (inactive) and -5% (inactive), respectively. Moreover, the outcome in experiment [5], in experiment [6], in experiment [7] and in experiment [8] was inactive.
Regarding `CN1C(=O)OC[C@@H]1Cc1ccc2[nH]cc(C3=CCN(Cc4ccccc4)CC3)c2c1`, the growth inhibition was 66% (active) in experiment [1] and 86% (active) in experiment [4]. The figures for the inhibition in experiment [2] and in experiment [3] were 4% (inactive) and -9% (inactive), respectively. Moreover, the outcome in experiment [5], in experiment [6], in experiment [7] and in experiment [8] was inactive.
As for `COc1cc(C=CC(=O)N2CCC(CN3CCC(c4c[nH]c5ccccc45)CC3)CC2)cc(OC)c1`, the growth inhibition is 8% (inactive) in experiment [1] and 95% (active) in experiment [4]. The inhibition in experiment [2] is 19% (inactive); in experiment [3] it was 4% (inactive). The result in experiment [5], in experiment [6], in experiment [7] and in experiment [8] was inactive.
Consider `COC(=O)CN(C(=O)/C=C/c1ccc(Cl)c(Cl)c1)C1CCC(CN2CCC(c3c[nH]c4ccccc34)CC2)CC1` (stereo not given), for which the growth inhibition in experiment [1] was 69% (active); in experiment [4], 100% (active). For the same molecule, the values for the inhibition in experiment [2] and in experiment [3] were 31% (inactive) and -1% (inactive), respectively. Further, the result in experiment [5], in experiment [6], in experiment [7] and in experiment [8] was inactive.
As to `CC(Cc1ccc(OCCCCOc2ccccc2)cc1)NCCCN1CCOCC1` (stereo not given), the growth inhibition in experiment [1] is 78% (active); in experiment [4], 98% (active). The inhibition in experiment [2] was 98% (active); in experiment [3] it was -2% (inactive). Also, the result in experiment [5], in experiment [6], in experiment [7] and in experiment [8] was inactive.
On to `CC1=CC(=O)[C@@H](O)[C@]2(C)[C@H]3[C@@]4(O)OC[C@@]35[C@@H](C[C@@H]12)OC(=O)C[C@H]5[C@@H](C)[C@H]4O`, for which the growth inhibition in experiment [1] was 98% (active); in experiment [4], 99% (active). The inhibition in experiment [2] is 38% (inactive); in experiment [3], 4% (inactive). Moreover, the result in experiment [5], in experiment [6], in experiment [7] and in experiment [8] was inactive.
Take `COc1cccc(CCNC(C)Cc2ccc(OCCCCOc3ccccc3)cc2)c1` (stereo not given): the values for the growth inhibition in experiment [1] and in experiment [4] were 90% (active) and 97% (active), respectively. The inhibition is 100% (active) in experiment [2] and 5% (inactive) in experiment [3]. The outcome in experiment [5], in experiment [6], in experiment [7] and in experiment [8] was inactive.
For `COc1cc2nc(N(C)C3CCN(Cc4ccccc4)CC3)nc(N)c2cc1OC`, the figures for the growth inhibition in experiment [1] and in experiment [4] were 93% (active) and 99% (active), respectively. The inhibition in experiment [2] was 19% (inactive); in experiment [3], 1% (inactive). The outcome in experiment [5], in experiment [6], in experiment [7] and in experiment [8] was inactive.
In the case of `O=C(/C=C/c1cccc2ccccc12)NC1CCC(CN2CCC(c3c[nH]c4ccccc34)CC2)CC1` (stereo not given), the growth inhibition in experiment [1] was 66% (active) and 72% (active); in experiment [4], 101% (active) and 100% (active). The inhibition in experiment [2] was 45% (inactive) and 53% (active); in experiment [3], 5% (inactive) and -3% (inactive). Besides, the result in experiment [5], in experiment [6], in experiment [7] and in experiment [8] was inactive.
Take `N#Cc1ccc(N(CC(=O)NCCc2ccccc2)CC2CC2)c2ccccc12`: the growth inhibition in experiment [1] was 48% (inactive); in experiment [4], 99% (active). Further, the inhibition was 0% (inactive) in experiment [2] and -3% (inactive) in experiment [3]. For the same molecule, the result in experiment [5], in experiment [6], in experiment [7] and in experiment [8] was inactive.
Consider `O=C(NCCC1CCN(CCc2c[nH]c3ccccc23)CC1)Nc1ccc(Cl)c(Cl)c1`, for which the growth inhibition in experiment [1] was 5% (inactive); in experiment [4], 101% (active). Moreover, the inhibition is 18% (inactive) in experiment [2] and -2% (inactive) in experiment [3]. The result in experiment [5], in experiment [6], in experiment [7] and in experiment [8] was inactive.
Take `Cc1ccccc1CNCC(O)c1cccc(C(F)(F)F)c1` (stereo not given): the growth inhibition is 77% (active) in experiment [1] and 99% (active) in experiment [4]. Also, the inhibition in experiment [2] is 5% (inactive); in experiment [3], -4% (inactive). Besides, the outcome in experiment [5], in experiment [6], in experiment [7] and in experiment [8] was inactive.
Regarding `CCOC(C(=O)OCC1CCCN1C(C)C)(c1ccccc1)c1ccccc1` (stereo not given), the growth inhibition is 2% (inactive) in experiment [1] and 98% (active) in experiment [4]. The inhibition in experiment [2] is -1% (inactive); in experiment [3], -3% (inactive). In addition, the result in experiment [5], in experiment [6], in experiment [7] and in experiment [8] was inactive.
Turning to `CN(c1cc(NC(=O)c2ccccc2)ccn1)C1CCN(Cc2cccc(F)c2)CC1`, the growth inhibition in experiment [1] is 94% (active); in experiment [4] it was 92% (active). The inhibition in experiment [2] is -6% (inactive); in experiment [3] it was -3% (inactive). The outcome in experiment [5], in experiment [6], in experiment [7] and in experiment [8] was inactive.
In the case of `O=C(/C=C/c1ccc(Cl)c(Cl)c1)NC1[C@@H]2CC[C@H]1CC(CN1CCC(c3c[nH]c4ccccc34)CC1)C2` (stereo not given in full), the growth inhibition in experiment [1] and in experiment [4] was 100% (active) in each case. Further, the inhibition is 31% (inactive) in experiment [2] and -2% (inactive) in experiment [3]. Besides, the result in experiment [5], in experiment [6], in experiment [7] and in experiment [8] was inactive.
With `O=C(NC1CCC(CN2CCC(c3c[nH]c4ccccc34)CC2)CC1)c1cnn(-c2ccccc2)c1-c1ccccc1Cl` (stereo not given), the growth inhibition in experiment [1] was 11% (inactive); in experiment [4], 95% (active). In addition, the inhibition is 66% (active) in experiment [2] and -6% (inactive) in experiment [3]. Moreover, the result in experiment [5], in experiment [6], in experiment [7] and in experiment [8] was inactive.
Turning to `COc1ccc(OC)c(C=CC(=O)NC2CCC(CN3CCC(c4c[nH]c5ccccc45)CC3)CC2)c1` (stereo not given), the growth inhibition in experiment [1] is 62% (active); in experiment [4], 98% (active). Moreover, the values for the inhibition in experiment [2] and in experiment [3] were 43% (inactive) and -4% (inactive), respectively. In addition, the outcome in experiment [5], in experiment [6], in experiment [7] and in experiment [8] was inactive.
With `O=C(/C=C/c1ccc(Cl)c(Cl)c1)N1CCC(CN2CCC(c3c(-c4ccc(F)cc4)[nH]c4ccccc34)CC2)CC1`, the growth inhibition in experiment [1] was 98% (active); in experiment [4], 101% (active). Also, the inhibition in experiment [2] is 19% (inactive); in experiment [3], -3% (inactive). Also, the outcome in experiment [5], in experiment [6], in experiment [7] and in experiment [8] was inactive.
On to `COc1cc2c(c(OC)c1OC)C[C@H]1c3c(cc4c(c3-2)OCO4)CCN1C`, for which the growth inhibition is 30% (inactive) in experiment [1] and 84% (active) in experiment [4]. The inhibition in experiment [2] is 7% (inactive); in experiment [3], -1% (inactive). Besides, the outcome in experiment [5], in experiment [6], in experiment [7] and in experiment [8] was inactive.
